TDP-43 yeast inh: rescues yeast growth from TDP-43 toxicity; TDP-43 expressing yeast growth rescue, BacTiter-Glo, 24 h; Potency, µM (titrated, usually from 46.1 µM), inactives show top-dose growth rescue (activation), hits mostly activators; 1.8% of 410,000 active; AID 652104; note: % of control where 0% means no effect; nearly all actives have a fitted effect of over 50% in size
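Cell-based yeast growth screen: TDP-43 expression induced in galactose, inoculum OD600=0.02 after raffinose pregrowth to mid-log. Read-out BacTiter-Glo luminescence at 24 hr, 30 deg C; inhibition of toxicity seen as signal increase.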
Abeta rescue: restores growth of yeast expressing A-beta42 peptide | Potency, µM (titrated, usually from 46.1 µM), usual class: activators | yeast expressing A-beta42, growth rescue, OD600, 48 h; response scale: 0% DMSO, 100% iron-clioquinol control | 0.063% of 410,000 active; note: nearly all actives have a fitted effect of over 55% in size
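Yeast growth medium received pinned compounds, then yeast cells expressing toxic A-beta were added; plates incubated at 30 C for 48 hr. Growth read as absorbance at 600 nm, normalized to DMSO and equimolar FeCl3 plus clioquinol controls.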
FUS yeast rescue: FUS proteinopathy suppression in yeast; S. cerevisiae FUS-expressing, growth rescue, OD600, 24 h; Potency, µM (top dose mostly 76.6 µM), usual class: activators; 0.24% of 390,000 active;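 note: plate controls were DMSO vehicle for no effect and reference control for full effect; nearly all actives have a fitted effect of over 55% in size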
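Steps: raffinose overnight preculture; dilution to OD 0.005 in 2% galactose minimal medium; compound addition (concentration series); 24hr at 30C, 99% humidity; absorbance read at 600 nm.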
aSyn rescue: alpha-synuclein toxicity inhibition in yeast. AID 652106. Potency, µM (titrated, usually from 46.1 µM), for the others: top-dose growth rescue (activation), actives largely listed as activators. 0.14% of 370,000 active. Yeast expressing alpha-synuclein, growth rescue, BacTiter-Glo, 24 h; note: % of control where 0% means no effect; nearly all actives have a fitted effect of over 65% in size
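Readout is rescue of growth in alpha-synuclein-expressing yeast, so inhibitors of toxicity appear as activators. Growth after 24 hr at 30 deg C in galactose medium is quantified by luminescence.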
An asterisk follows results filed as active; i = inactive; ? = inconclusive; / = no result shown. Most compounds without a hit are left out; they make up all but 2.1% or so of the library. Calls come from the whole dose curve; as a rule, active = well fitted curve in the direction sought with a large enough effect; inconclusive = small, poorly fitted or top-dose-only effect, or another doubt; inactive = no such curve, though single readings can be large; an effect the other way counts as inactive or inconclusive. Potency is the fitted concentration of half-maximal effect.

SMILES	TDP-43 yeast inh	Abeta rescue	FUS yeast rescue	aSyn rescue
COc1cccc(C2CC(c3ccc(C)cc3)Nc3nc(N)nn32)c1 (stereo unspecified)	9%	i	i	0%
COc1cc(-c2cc(OC)c3c(C)oc(C)c3c(=O)c2)ccc1OC(=O)c1ccccc1C	20µM*	i	?	/
CN(C)S(=O)(=O)Oc1ccsc1C(=O)Nc1ccc(Cl)cc1	14µM*	i	i	0%
CC1CCN(c2nn3c(=O)c(C(=O)NCCc4ccccc4)cnc3s2)CC1	13µM*	i	i	/
CCc1ccc(CCC(=O)N2CCN(S(=O)(=O)c3ccc(Br)cc3)CC2)cc1	0%	i	i	21%
Cc1cccc(CNC(=O)c2ccc3c(c2)N(C)CCS3)c1	?	i	i	15%
CCC1(C)CC(=O)N(c2ccc(F)c(Cl)c2)C(=O)C1	13%	i	i	9%
O=C(CCN1C(=O)C2C3C=CC(C3)C2C1=O)NC1CCCc2ccccc21 (stereo unspecified)	-3%	i	i	0%
O=C(Cc1ccc(F)cc1)NCc1ccc2c(c1)CCN2C(=O)c1ccc(F)cc1	23%	i	i	/
O=C(NC(=S)Nc1ccccc1Br)C1CC1	13µM*	i	i	-10%
CCCCNc1nc(N(C)c2ccccc2)nc(-n2ccnc2)n1	14µM*	i	i	28%
CC(=O)Oc1ccc(-c2csc(Nc3ccccn3)n2)cc1	13µM*	i	i	-30%
CCc1ccc(NC(=O)c2noc(C(C)C)c2[N+](=O)[O-])cc1	11µM*	i	i	2%
O=C(NCc1ccccc1Cl)c1cnc2ccccc2n1	0%	i	i	0%
O=C1/C(=C/c2ccccc2)SC(=S)N1C1CCS(=O)(=O)C1 (stereo unspecified)	15%	i	i	1%
CC1Nc2ncnc(N3CCN(c4ccccc4)CC3)c2N(Cc2ccc(Cl)cc2)C1=O (stereo unspecified)	?	i	20µM*	?
COc1ccc(C(=O)Nc2ccccc2)cc1S(=O)(=O)NCc1ccco1	-22%	i	i	-4%
CC(C)(C)NC(=O)c1ccccc1NC(=O)c1ccc2c(c1)OCO2	/	?	i	-6%
Cc1ccc(S(=O)(=O)NCC2CN(S(=O)(=O)c3ccc(C)cc3)c3ccccc3C(=O)N2c2ccc(F)cc2)cc1 (stereo unspecified)	/	/	18µM*	/
O=C(Nc1ccccc1)c1cc(C2CCCN(C(=O)OCc3ccccc3)C2)on1 (stereo unspecified)	35µM*	i	i	1%
Cn1c(SCc2nc(-c3ccc(Br)cc3)no2)nnc1-c1ccco1	0%	i	i	3%
COc1ccc(/C(O)=C/C(=O)C(=O)NNC(=O)c2ccccc2)cc1	-49%	i	i	19%
Cc1ccc(Oc2cc([N+](=O)[O-])cc3c2C(=O)Nc2ccccc2O3)cc1	10%	i	i	4%
O=C(Nc1ccc([N+](=O)[O-])cc1)c1cn(-c2ccccc2)nc1-c1cc2ccccc2o1	-7%	i	/	14%
Cn1cccc1C(=O)Nc1nc(-c2ccccn2)cs1	14µM*	?	?	?
SMILES	TDP-43 yeast inh	Abeta rescue	FUS yeast rescue	aSyn rescue
COc1cccc(N2CCN(C(=S)Nc3ccccc3OC)CC2)c1	0%	i	i	1%
Cc1ccc(CSc2ccc3nnc(-c4cccnc4)n3n2)cc1	7%	i	i	-1%
CC(OC(=O)Cc1n[nH]c(=O)c2ccccc12)C(=O)Nc1ccc(Cl)cn1 (stereo unspecified)	-12%	i	i	-5%
Cc1ccc(S(=O)(=O)Nc2ccc3c(c2)C(=O)N([C@H](C)CO)C[C@H](C)[C@@H](CN(C)C(=O)NC2CCCCC2)OCCCC[C@@H](C)O3)cc1	24%	i	16µM*	0%
Cc1ccsc1C(=O)Nc1cc(Cl)ccc1-n1cncn1	18µM*	i	i	13%
Cc1nn2c(=O)cc(COC(=O)c3c(F)cccc3Cl)nc2s1	35µM*	i	i	13%
CC(C)(C)c1csc(NC(=O)c2ccc(Cl)s2)n1	?	i	i	-35%
O=C(c1cc(=O)c2ccccc2o1)N1CCN(c2cccc(Cl)c2)CC1	?	i	i	2%
OC(c1ccco1)c1nc(-c2ccc(F)c(Cl)c2)cs1 (stereo unspecified)	13µM*	i	i	1%
Cc1cc(SCC(=O)OCC(=O)NCC2CCCO2)c(C)cc1Br (stereo unspecified)	25µM*	i	i	5%
Cc1cc(NC(=O)CSc2ccc3nnc(-c4cccc(F)c4)n3n2)no1	-13%	i	i	3%
O=C(Nc1ccc(F)cc1)N1CCN(c2nc3ccccc3s2)CC1	9%	i	i	8%
O=C(OCC(=O)N1CCCCC1)c1n[nH]c(=O)c2ccccc12	-12%	i	i	-3%
O=C(NCCSc1ccc(Cl)cc1)c1ccco1	7.1µM*	i	i	-3%
COc1ccc(NC(=O)C2=C(C)C(=O)OC23CCC(C)CC3)c(OC)c1 (stereo unspecified)	20µM*	i	i	3%
Cc1cn([C@H]2C[C@H](O)[C@@H](CCC(=O)NCCc3cnc[nH]3)O2)c(=O)[nH]c1=O	-7%	i	i	9%
CCc1ccc(NC(=O)c2cc(C)nn2-c2ccccc2)cc1	16µM*	i	i	-1%
O=C(Cc1cccs1)N(Cc1ccco1)C1(C(=O)NC2CCCCC2)CCCCC1	5%	i	i	4%
Cc1ccc(S(=O)(=O)Nc2ccc3c(c2)C(=O)N([C@H](C)CO)C[C@H](C)[C@H](CN(C)C(=O)Nc2cccc4ccccc24)OCCCC[C@@H](C)O3)cc1	?	i	13µM*	6%
O=C(c1ccccc1)n1ccn(-c2ccccc2)c1=S	11µM*	i	i	-1%
O=C(CSc1nc(Nc2ccccc2)c2ccccc2n1)c1ccc(Cl)cc1	19%	i	i	/
Nc1nc(N)nc(-c2ccc(Cl)c(Cl)c2)n1	22µM*	i	i	0%
COc1ccccc1N1CCN(S(=O)(=O)CCNC(=O)COc2ccc(C(C)C)cc2)CC1	16µM*	?	?	/
COc1ccc(C(=O)/C=C/C(=O)N(Cc2ccc3c(c2)OCO3)C(C(=O)NC2CCCCC2)c2ccncc2)c(O)c1 (stereo unspecified)	?	i	/	?
CCCCNC(=O)CSc1c2c(nc3ccc(Cl)cc13)CCCC2	?	i	i	/
Cc1nc2c(-c3ccccc3)c(C)nn2c(C)c1CCC(=O)N1CCN(c2ccccc2)CC1	13µM*	i	i	/
CC(C)(C)SCCNC(=O)COc1ccc(Cl)cc1	1%	i	i	23%
O=C1C=C(c2cccc(CO)c2)C[C@@H](c2ccc(Cl)cc2)C1	18µM*	i	i	11%
COc1ccccc1NC(=O)c1cc(S(=O)(=O)N2CCCCCC2)ccc1F	11µM*	i	i	1%
Clc1cccc(-c2noc3ncnc(NC4CCCCC4)c23)c1	-2%	i	i	/

Assay outcomes: PubChem, National Center for Advancing Translational Sciences (NCATS)
